This passage reports growth results from PubChem BioAssay (NCI).

About 83,000 compounds went through this panel and 20% of them were active in at least one assay; those are over-represented in the sample as a whole.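 Interpretation: 100, growth as untreated; towards 0, rising growth inhibition; 0, no net growth; 0 to -100, cell death. Compounds scoring below 10 were considered active.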 A number with no mark means an inactive call. The source made the active and inactive calls.

This test has as its system DU-145 prostate. The experiment in a line: NCI-60 one-dose screen, 48 h (100 = growth as untreated, 0 = no growth, -100 = all killed). As to conditions: 10 µM unless noted.
Regarding `CC(O)CN(CC(C)O)N(CC(C)O)CC(C)O` (centres undefined), the growth was 111%.
The figure for `O=C(Nc1ccc(-n2cc(-c3ccncc3)c(-c3ccc(Cl)c(O)c3)n2)cc1)c1cc(C(F)(F)F)cc(C(F)(F)F)c1` is 74.2%.
In the case of `COc1cc(-c2nn(-c3ccc(NC(=O)c4cc(Cl)cc(Cl)c4)cc3)cc2-c2ccncc2)ccc1Cl`, the growth was 96.9%.
The figure for `CCCCCCC(C)N(CC(C)(C)O)C(=O)c1ccc([N+](=O)[O-])cc1` (centres undefined) is 101%; for `COc1cc(-c2nn(-c3ccc(NC(=O)c4ccc(Cl)c(Cl)c4)cc3)cc2-c2ccncc2)ccc1Cl` it is 82%; for `COC(=O)[C@@H]1[C@H](O)[C@H](C)[C@H](O)[C@H](C)/C=C\C=C(C)C(=O)Nc2c(C)c(OC(C)=O)c3c(c2O)C(=O)C(C)=C2OCOC(=C23)C(C)=C[C@@](C)(O)[C@H](O)[C@@H](C)[C@H]1OC(C)=O` it is 144%.
With `C/C(=C\c1ccc2ccccc2c1)[N+](=O)[O-]`, the growth was 27%.
For the compound `Cc1cc2cn3c4ccc(O)cc4[nH]c(=O)c3c2cc1C`, the growth was 3.48% (active).
The figure for `COc1ccc(C(=O)N2N=C(c3ccc(Br)cc3)CC2c2cn(-c3ccccc3)nc2-c2ccccc2)cc1` (centres undefined) is 47.2%; for `O=CN/N=C/c1ccc(Cl)c([N+](=O)[O-])c1` it is 24.5%; for `O=C1CCNC1` it is 103%.
As for `O=c1[nH]c2cc(O)ccc2n2cc3c(F)cccc3c12`, the growth is 33.9%.
To `O=C(CCC(=O)N(CCO)CCO)N(CCO)CCO` belongs 107%; to `O=C(CCl)NC1c2ccccc2Oc2ccccc21`, 65.5%.
